# Assay results: paper PMC5540273 (PLoS ONE, 2017)
# Key:
# Conditions in all cases: concentration: 1 μM,replicates: in singlicate; n = 1
# [1] = test system: T1, NIM1
# T1 construct: gene MGC42105
# [2] = test system: NLK
# [3] = test system: T2, OSR1
# T2 construct: gene OXSR1
# [4] = test system: PAK1
# [5] = test system: PAK2
# [6] = test system: PAK3
# [7] = test system: PAK4
# [8] = test system: PAK6
# [9] = test system: PAK7
# [10] = test system: T3, PCTK1
# T3 construct: gene CDK16
# 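Also: KINOMEscan kinase panel screen.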
Structure (SMILES),%Inh [1] [%],%Inh [2] [%],%Inh [3] [%],%Inh [4] [%],%Inh [5] [%],%Inh [6] [%],%Inh [7] [%],%Inh [8] [%],%Inh [9] [%],%Inh [10] [%]
CC(C)N1C(=O)Cc2cc(Nc3ncc(C(F)(F)F)c(NCc4cccc(S(C)(=O)=O)c4)n3)ccc21,51,0,5,8,0,19,7,6,25,0
Cl.Cl.Nc1nc(-c2ccc3c(N)n[nH]c3c2)cc(N2CCCC(NC(=O)c3ccccc3)C2)n1 (stereo not drawn) [GSK2286775],2,13,0,6,1,0,0,17,0,5
Cc1ccc2c(-c3ccncc3)c(-c3ccc(F)cc3)nn2c1.Cl [GW461484],13,91.3,0,29,30,19,0,7,4,0
CCN(CC)CCOc1ccc(Nc2ncc3cc(-c4c(Cl)cccc4Cl)c(=O)n(C)c3n2)cc1 [SB-601273],96.4,99.3,16,82,17,47,53,41,,0
CN(C)CCOc1ccc(-c2cc(-c3c[nH]nc3-c3ccccn3)ccn2)cc1 [GW835314],10,0,0,0,0,24,0,90,4,3
Cl.Cl.NC[C@H](CC1CCCCC1)NC(=O)c1cc(Br)c(-c2ccnc3[nH]ccc23)s1 [GSK1581427],22,0,20,38,36,81,12,28,42,3
C[C@@H](Oc1cc(-c2cnn(C3CCNCC3)c2)cnc1N)c1c(Cl)ccc(F)c1Cl,8,0,36,12,9,0,12,0,0,25
CCn1c(-c2nonc2N)nc2c(C#CC(C)(C)O)nc(OCCN)cc21.Cl.Cl [GSK902056],10,0,32,11,36,10,68,45,93.4,2
Cc1cc(C(=O)Nc2ccc(Oc3ccc4nc(NC(=O)C5CC5)cn4n3)cc2)nn1-c1ccccc1,0,2,0,0,0,3,0,15,0,0
Cc1ccc(-n2nc(C(C)(C)C)cc2NC(=O)Nc2ccc(OCCN3CCOCC3)c3ccccc23)cc1 [GW839464],0,,0,0,0,35,10,12,0,0
Cl.Cl.NC[C@H](Cc1ccc(C(F)(F)F)cc1)NC(=O)c1cc(Br)c(-c2ccnc3[nH]ccc23)s1 [GSK1487252],4,0,0,37,33,83,0,25,33,0
CC(C)Nc1cc(-c2ccc3c(N)n[nH]c3c2)nc(N)n1 [GSK2221681],0,0,0,34,26,0,0,0,0,0
C[C@H]1Oc2cc(cnc2N)-c2c(nn(C)c2C#N)CN(C)C(=O)c2ccc(F)cc21,0,5,0,8,9,36,14,2,11,0
NC(=O)c1cc(-c2ccccc2)cc2c(C3CCNCC3)c[nH]c12 [GSK301362],15,28,14,30,27,38,0,0,4,9
C=CC(=O)Nc1cc2c(Nc3ccc(F)c(Cl)c3)ncnc2cc1OCCCN1CCOCC1 [GW781483],36,0,0,0,14,0,15,0,0,1
CNC(=O)c1ccccc1Sc1ccc2c(/C=C/c3ccccn3)n[nH]c2c1,8,100,0,9,8,0,2,10,40,
CN(C)CC(O)COc1ccc(Nc2nccc(-c3cnn4nc(N5CCOCC5)ccc34)n2)cc1 (stereo not drawn) [GW767488],51,11,54,17,34,4,25,30,9,97.6
Cl.Oc1cc(-c2nc(-c3ccccc3)[nH]c2-c2ccncc2)ccc1Cl [SB-386023],0,90,8,0,20,0,0,5,1,0
O=C(NCCCN1CCOC1=O)c1cnc(NCc2cc(Cl)ccc2Cl)nc1NC1CCCC1,2,17,0,9,17,0,18,16,2,0
C[C@@H]1CCN(C(=O)CC#N)C[C@@H]1N(C)c1ncnc2[nH]ccc12,7,12,0,0,0,1,0,0,0,0
Cc1occc1-c1nc(N)c(OC[C@@H](N)Cc2c[nH]c3ccccc23)cc1-c1cc2c(C)n[nH]c2cn1 [GSK1660450],74,17,13,97.8,86,75,0,11,9,10
CCN(CC)CCCCNc1ncc2cc(-c3c(Cl)cccc3Cl)c(NC(=O)NC(C)(C)C)nc2n1,6,81,0,18,2,7,0,0,16,0
Cc1n[nH]c2ccc(-c3cc(OC[C@@H](N)Cc4ccccc4)cnc3-c3ccoc3)cc12.O=C(O)C(F)(F)F.O=C(O)C(F)(F)F [GSK507358],20,3,12,88,40,27,0,3,56,4
O=C(NCCNc1ccnc(NCc2ccc(F)cc2)n1)c1cc2ccccc2s1 [GSK1379944],0,88,11,15,20,0,0,57,0,8
Nc1nc(Nc2ccccc2)cc(-c2ccc3c(N)n[nH]c3c2)n1 [GSK2225749],15,3,14,27,9,0,0,0,0,0
Cc1cc2cn[nH]c2cc1-c1cccc2c(N)c(C(N)=O)nnc12,27,0,48,24,10,85,16,12,0,26
COc1ccc(C[C@@H](CN)NC(=O)c2cc(Br)c(-c3ccnc4[nH]ccc34)s2)cc1.Cl.Cl [GSK1389063],13,0,34,78,62,93.9,89,89,98.7,16
